# Compound activity from PubChem BioAssay.
# In the library only some 7.5% were active in any assay of this set; here they are far more common.
# Vaccinia mCherry: inhibitors of vaccinia virus infection (mCherry reporter signal). hit rate 0.63% among 310,000. Vaccinia virus mCherry reporter infection, fluorescence. Potency, µM (doses to about 36.5 µM), for inactives: top-dose activity change, negative = inhibition, usual class: inhibitors; calls by dose curve; tested in A549 cells; also: potency is read from the fitted curve at half-maximal effect; nearly all actives have a fitted effect of over 35% in size
# Vaccinia Venus: vaccinia inhibition (Venus reporter) | Vaccinia virus Venus reporter expression, fluorescence | Potency, µM (highest dose often 36.5 µM), for the others: at the top dose activity change, negative = inhibition, most hits filed as inhibitors | hit rate 0.46% among 330,000; calls by dose curve; tested in A549 cells; also: potency is read from the fitted curve at half-maximal effect; nearly all actives have a fitted effect of over 30% in size
# Giardia FBPA inh: inhibitors of Giardia lamblia fructose-1,6-bisphosphate aldolase | Potency, µM (series often up to 59.6 µM), for the others: at the highest dose activity, negative = inhibition, hits mostly inhibitors | purified Giardia FBPA | A8B2U2 | hit rate 0.71% among 290,000; also: potency is read from the fitted curve at half-maximal effect; nearly all actives have a fitted effect of over 55% in size
# Target sequence (A8B2U2 whole entry, looked up): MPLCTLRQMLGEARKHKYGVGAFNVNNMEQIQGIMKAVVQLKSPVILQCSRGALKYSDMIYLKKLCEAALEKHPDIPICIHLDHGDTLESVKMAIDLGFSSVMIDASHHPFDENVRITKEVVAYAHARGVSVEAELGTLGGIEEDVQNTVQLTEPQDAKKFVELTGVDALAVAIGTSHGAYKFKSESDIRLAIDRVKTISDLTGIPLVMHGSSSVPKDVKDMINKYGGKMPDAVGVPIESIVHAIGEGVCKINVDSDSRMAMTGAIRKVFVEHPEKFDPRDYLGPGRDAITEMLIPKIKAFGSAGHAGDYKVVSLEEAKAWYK
#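 Giardia FBPA (40 nM reagent) was preincubated 10 min at RT with compound (up to 57.5 uM final), then substrate plus GAPDH/TPI/NAD/arsenate coupling system with diaphorase/resazurin was added; resorufin fluorescence (525/598 nm) was read after 20 min.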
# FMDV inh: foot and mouth disease virus antiviral activity; FMDV antiviral cell-based qHTS; Potency, µM (highest dose often 57.9 µM), for the others: at the top dose activity change, negative = inhibition, hits mostly inhibitors; hit rate 1.2% among 410,000; AID 1159524; calls by dose curve; tested in HEK293T cells; also: read-out not given here; potency is read from the fitted curve at half-maximal effect; nearly all actives have a fitted effect of over 45% in size
# HCV inhibitor: inhibitors of hepatitis C virus infection. Huh7.5.1 HCVcc-Cre infection, luciferase reporter, 44 h. Potency, µM (highest dose often 41.8 µM), for the others: at the highest dose activity change, negative = inhibition, actives largely listed as inhibitors. hit rate 3.4% among 340,000; also: potency is read from the fitted curve at half-maximal effect
#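 A cell-based infection assay in which seeded cells (1,000 per well) receive test compound after 4 h, are inoculated with HCVcc-Cre at approximately 0.5 moi, and are incubated 44 h before luminescence detection.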
# HCMV antiviral: human cytomegalovirus inhibition; HFF cells, HCMV-luciferase reporter, 72 h; hits give low values; activity change, negative = inhibition, % at 57.5 µM; hit rate 4.5% among 410,000; AID 1259415; in the data active = activity change below about -60%; inconclusive = no clear call, values can overlap the other calls; inactive = above about -39%
#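 Screen run at 2 compound doses on HFFs infected with reporter HCMV, MOI 1 PFU/cell. Luciferase activity from cell lysates at 72 h post infection gave inhibition relative to buffer-only and Salinomycin wells.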
# Numbers without * were called inactive; i = inactive; ? = inconclusive; nt = no result given; ! = repeats disagree. Unless noted, calls follow the shape of the dose curve; as a rule, active = well fitted curve in the direction sought with a large enough effect; inconclusive = small, poorly fitted or top-dose-only effect, or another doubt; inactive = no such curve, though single readings can be large; an effect the other way counts as inactive or inconclusive. % is scaled to controls: 0 for no effect and ±100 for the full control effect.
SMILES,Vaccinia mCherry,Vaccinia Venus,Giardia FBPA inh,FMDV inh,HCV inhibitor,HCMV antiviral
COc1cccc(CN(C)CC(=O)Nc2cc(S(=O)(=O)N3CCCC3)ccc2Cl)c1OC,-28.3%,-20.5%,nt,?,2.82µM*,-33.4
COc1ccc(NC(=O)c2oc3c(c2C)-c2nn(Cc4ccccc4Cl)cc2CC3)cc1OC,-14.8%,-2.2%,nt,-28.4%,nt,-63.7*
Cc1ccccc1SCC(=O)Nc1cc(C(F)(F)F)ccc1N1CCOCC1,-23.1%,-14.1%,nt,?,?,nt
COc1ccccc1Oc1ccc2c(c1)C(=O)N(c1cccc3ncccc13)C2=O,-5.5%,-15.6%,-0.5%,20µM*,?,-18.6
CCOC(=O)c1cc(S(=O)(=O)Nc2c(C)cc(C)cc2C)[nH]n1,-12.4%,-11.1%,nt,-2.1%,nt,-2.4
CCOc1ccc(OCCCC(=O)N2CCN(S(=O)(=O)c3ccccc3C#N)CC2)cc1,-11.3%,-17.4%,nt,?,5.1%,?
CCN(C(=S)Nc1cc(S(=O)(=O)N2CCOCC2)ccc1Cl)c1cccc2ccccc12,-2.2%,4.1%,7.06µM*,-8.7%,1.7%,7.9
O=Nc1c(-c2ccccc2)n(O)[n+]([O-])c1-c1ccccc1,?,11.2µM*,nt,46.2%,nt,76.4
Cc1cnc(C(=O)Nc2ccc(OC(F)(F)F)cc2)cn1,nt,nt,-0.3%,0.0%,-9.4%,99.1
CN(CCOc1ccc(Cl)cc1)C(=O)c1ccccc1SCC(=O)N1CCCC1,nt,nt,nt,?,10µM*,?
CC(C)c1ccc(OCC(O)CNC(C)c2ccccc2)cc1 (centres undefined),?,?,7.4%,-11.1%,?,-23.5
CCOCCCNC(=O)c1cc(Sc2ccc(F)cc2)nc2ccccc12,-0.8%,-9.4%,0.4%,-17.1%,4.7%,-62.0*
O=C(Nc1ccc(Cl)cc1)c1ccc2c(c1)N(Cc1ccccc1)CCS2,-9.4%,-5.2%,nt,-3.4%,nt,-2.2
COc1ccc(NC(=S)N(CCN2CCOCC2)C2CCN(C(C)=O)CC2)cc1Cl,i,-10.2%,-18.9%,8.6%,6.5%,?
Cc1cc(C)c2c(=N)c3ccccc3n(CCCCCCCCn3c4ccccc4c(=N)c4c(C)cc(C)nc43)c2n1,10µM*,10µM*,nt,0.0%,-24.8%,-74.6*
Cc1cc(Cl)n2c(nc3ccccc32)c1C#N,?,-29.1%,-6.5%,7.94µM*,?,-22.5
CCN(Cc1ccccc1)S(=O)(=O)c1cc(C(=O)NC(C)C2CC3CCC2C3)ccc1OC (centres undefined),-3.2%,?,1.2%,-29.1%,11.2µM*,-88.4*
Cc1cccc(NC(=O)Cn2cc(C(=O)c3ccco3)c3ccccc32)c1C,-6.0%,?,nt,0.0%,nt,-87.5*
Cn1nnnc1SCCNCc1ccc(OCc2ccccc2)cc1,-7.5%,1.2%,nt,-4.5%,nt,-0.6
CC(C(=O)Nc1ccc(OCc2ccccc2)cc1)N1CCCC1 (centres undefined),i,-17.8%,-2.0%,15.1%,?,-35.2
CN1CCC(N(C)S(=O)(=O)c2ccc(NC(=O)c3ccc(S(=O)(=O)N(C)C)cc3)cc2)CC1,-15.5%,-20.0%,nt,-13.9%,?,-24.0
CCCCC(=O)c1c(O)c2ccccc2oc1=O,nt,-23.0%,-20.4%,11.3%,-3.7%,0.0
CCc1ccc(NC(=O)NNC(=O)c2ccc3ccccc3c2O)cc1,nt,nt,10.0%,13.6%,5.6%,-82.3*
CN(C)C(CNC(=O)c1cc(S(=O)(=O)N(C)c2ccccc2)ccc1Cl)c1ccccc1 (centres undefined),-18.9%,-15.1%,1.8%,-27.5%,7.08µM*,?
O=C(c1cccc(S(=O)(=O)NCc2ccccc2)c1)N1CCN(c2ccccc2)CC1,nt,nt,nt,3.7%,?,-29.4
SMILES,Vaccinia mCherry,Vaccinia Venus,Giardia FBPA inh,FMDV inh,HCV inhibitor,HCMV antiviral
COc1cccc(NC(=O)c2ccc(N3C(=O)C4CC=C(C)CC4C3=O)cc2)c1 (centres undefined),nt,nt,6.6%,?,?,-63.8*
Cc1cccc(CN2CCC(C(=O)Nc3cccc(-c4cccc(F)c4)c3)CC2)n1,nt,nt,-26.7%,-25.6%,7.94µM*,-33.5
C[C@H](O)[C@@H]1CN2CCc3c([nH]c4ccc(-c5ccc6c(c5)OCO6)cc34)[C@@H]2C[C@@H]1N(C)C(=O)Nc1ccc(F)cc1,?,?,nt,?,nt,-102.3*
COc1cc(C(Nc2ccccn2)c2ccc3ccc(C)nc3c2O)cc(OC)c1O (centres undefined),12.6µM*,?,-4.7%,35.5µM*,-22.3%,nt
Cc1ccc(-n2nnnc2C2CCN(S(=O)(=O)c3ccc(OC(F)(F)F)cc3)CC2)cc1,-25.6%,-18.1%,nt,-7.9%,nt,-15.3
Nc1[nH]c(C(=O)c2ccccc2)c(-c2ccccc2Br)c1C(=O)c1ccccc1,-12.8%,-13.5%,nt,-36.4%,nt,-27.7
Cc1cccnc1C(NC(=O)C1CCN(Cc2ccc(Cl)cc2)CC1)c1ccccc1 (centres undefined),i,-14.2%,nt,-17.1%,nt,-28.2
Cc1ccccc1Cn1c2ccccc2c2cnn(CC(=O)NCc3cccc(Cl)c3)c(=O)c21,-19.7%,-12.0%,nt,-9.7%,nt,-78.4*
CCCOc1ccc(C(F)(F)F)cc1NC(=O)CCc1c(C)noc1C,nt,nt,nt,-20.6%,7.08µM*,0.0
Cc1cc(N/N=C/c2cccc([N+](=O)[O-])c2)nc(-n2nc(C)cc2C)n1,i,-0.9%,4.8%,-20.5%,?,?
Cc1nnc(Oc2ccccc2)c2ccccc12,nt,-25.7%,5.3%,18.3%,?,-1.2
CS(=O)(=O)c1ccc(Cl)c(NC(=O)COC(=O)CNC(=O)c2ccccc2)c1,2.4%,-2.4%,4.0%,4.6%,2.4%,4.5
O=[N+]([O-])c1cc(-c2nc(-c3ccncc3)no2)ccc1NCc1ccccc1,-18.8%,-10.5%,nt,3.6%,nt,1.3
Cc1cc(C)c(NC(=O)c2ccc(CN3CCc4ccccc4C3)cc2)c(C)c1,nt,?,-20.7%,?,8.91µM*,-34.4
CNC(=O)c1[nH]cnc1C(=O)Nc1ccccn1,i,-20.2%,-14.4%,-9.6%,-4.9%,112.3
CCC1CCCCN1C(=O)Cn1c(=O)cc(C(F)(F)F)c2c(C)nn(C)c21 (centres undefined),-9.3%,-11.2%,nt,?,nt,-19.9
Cc1ccccc1N1CCN(C2CCCN(C(=O)c3ccc(Cl)s3)C2)CC1 (centres undefined),-14.7%,-25.7%,nt,?,nt,-1.1
O=C(Nc1ccc(F)cc1)c1csc(C(O)Cc2ccccc2)n1 (centres undefined),nt,nt,nt,nt,nt,49.5
CCN(CC)C(=S)NC(=O)Cc1ccccc1,-9.1%,-18.2%,-15.5%,40.6%,21.6%,-20.2
